High-throughput results (PubChem)
KB-3-1 cytotox – qHTS assay for MDR1-selective chemotherapeutics: Primary screen using the parental adenocarcinoma cell KB-3-1; Potency, µM (doses to about 46.1 µM), actives largely listed as cytotoxic; 1.4% of 400,000 active; KB-3-1 viability, CellTiter-Glo ATP luminescence, 72 h; further: on the % scale 0 is the no-effect control and ±100 the full control effect; nearly all actives have a fitted effect of over 60% in size
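Cells are dispensed, compounds pinned in, plates held at 37 °C for 72 h, then CellTiter-Glo is added and luminescence read after 10 minutes. Cell line: parental KB-3-1 in phenol-red-free DMEM, 10% FBS.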
KB-V1 cytotox – qHTS assay for MDR1-selective chemotherapeutics: Primary screen using the drug-selected MDR subline cells KB-V1 | 3.4% of 400,000 active | Potency, µM (series often up to 46.1 µM), most hits filed as cytotoxic | KB-V1 MDR cells viability, CellTiter-Glo, 72 h; further: on the % scale 0 is the no-effect control and ±100 the full control effect; nearly all actives have a fitted effect of over 60% in size
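Potencies derive from concentration-effect curves fitted to normalized luminescence (CellTiter-Glo) of KB-V1 cells treated for 72 h at 37 degrees C in phenol-red-free DMEM containing 10% FBS.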
ELG1 repair inh – qHTS screen for small molecules that inhibit ELG1-dependent DNA repair in human embryonic kidney (HEK293T) cells expressing luciferase-tagged ELG1; HEK293T ELG1-luciferase reporter, luminescence, 16 h; DNA damage induced by 5-fluorouridine; 2.3% of 330,000 active; AID 504467, 2011; Potency, µM (highest dose often 46.1 µM), for inactives: top-dose activity change, negative = inhibition, usual class: inhibitors; further: on the % scale 0 is the no-effect control and ±100 the full control effect; nearly all actives have a fitted effect of over 55% in size
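Luminescence from the luciferase reporter, measured 30 min after ONE-Glo reagent at room temperature, was the read-out. Beforehand, 2,000 cells per well were exposed for 16 hr at 37 °C to 5-fluorouridine together with compound or vehicle.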
SW480 rereplic – A quantitative high throughput screen for small molecules that induce DNA re-replication in SW480 colon adenocarcinoma cells; SW480 DNA re-replication, Hoechst DNA content imaging, 48 h; 1.8% of 340,000 active; Potency, µM (series often up to 46.1 µM), for the others: top-dose re-replication activation, most hits filed as activators; further: % of control where 0% means no effect; nearly all actives have a fitted effect of over 55% in size
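Hoechst fluorescence of nuclei (405 nm excitation, 500-530 nm emission) measured by plate-scanning imager after 48 hr compound exposure at 37 C; re-replication scored as increased number of nuclei with elevated intensity.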
MCF10A rereplic – A quantitative high throughput screen for small molecules that induce DNA re-replication in MCF 10a normal breast cells; MCF 10A DNA re-replication, Hoechst nuclear intensity, 48 h; Potency, µM (series often up to 46.1 µM), without a hit: at the top dose activity, positive = re-replication, hits mostly activators; 2.9% of 350,000 active; AID 624296, 2012; further: % of control where 0% means no effect; nearly all actives have a fitted effect of over 50% in size
Starred values were filed as active, the others as inactive; i = inactive; ? = inconclusive; . = no result shown; [ ] = another dose, or the depositor's remark. In the library only some 8.1% were active in any assay of this set; here they are far more common. The call rests on the fitted dose curve; in most records, active means well fitted curve in the direction sought with a large enough effect; inconclusive means small, poorly fitted or top-dose-only effect, or another doubt; inactive means no such curve, though single readings can be large; an effect the other way counts as inactive or inconclusive. Potency means the concentration at half of the fitted maximal effect.

SMILES	KB-3-1 cytotox	KB-V1 cytotox	ELG1 repair inh	SW480 rereplic	MCF10A rereplic
COc1ccc(OC)c2[nH]c(=O)c(CCNC(=O)c3cc4ccccc4o3)cc12	i	i	18µM*	8%	3%
COCCn1c(=NC(=O)c2cc3ccccc3oc2=O)sc2cc(S(N)(=O)=O)ccc21	i	i	-12%	?	13%
COc1ccc(C(=O)COc2ccccc2C(N)=O)cc1	i	i	-11%	2%	9%
O=C(Nc1ccc2nc(-c3ccco3)[nH]c2c1)c1cccs1	i	i	?	-6%	-5%
Cc1ccc(-n2nc3cc(C)c(NC(=S)NC(=O)/C=C/c4ccco4)cc3n2)cc1	i	i	?	3.7µM*	5%
O=C(CSc1nc(Nc2ccccc2)nc(N2CCOCC2)n1)Nc1ccc2c(c1)OCCO2	i	i	?	-3%	18µM*
NC(=O)C1CCCc2c1n(Cc1ccccc1)c1ccccc21 (centres undefined)	i	i	-9%	1%	7%
CCOC(=O)c1c(C)[nH]c(C(=O)N(C)Cc2cccc(OC)c2OC)c1C	i	i	16µM*	5%	12%
CCCc1n[nH]c2c1/C(=N/O)CC(c1ccccc1)C2 (centres undefined)	26µM*	?	0%	5%	7%
Nc1c2c(nc3sc4c(c13)CCCCC4)CCCCC2	?	8.2µM*	?	-10%	?
COc1ccc(C(=O)CSc2nnc(Cc3ccccc3)o2)cc1	i	i	5%	7%	-8%
COc1c(Cl)cc(Cl)cc1/C=N/NC(=O)c1nnn(-c2nonc2N)c1CN1CCC(C)CC1	i	?	3%	?	5.8µM*
COC(=O)[C@]12CCCCC=C1N(CCc1ccc(OC)c(OC)c1)C(=O)[C@H](CC(=O)NCCc1ccccc1OC)C2	i	16µM*	.	.	.
CN1CCN(NC(=O)Nc2cccc(Cl)c2Cl)CC1	i	i	-19%	-6%	3%
COc1ccc(NS(=O)(=O)c2cccc3nonc23)c(OC)c1	i	?	4%	0.52µM*	-6%
Cc1onc(-c2ccccc2Cl)c1NC(=O)NCc1cccs1	i	i	-12%	22%	-11%
Cc1cc(NC(=O)CSc2nc(-c3ccccc3)cs2)no1	i	?	0%	15%	?
COc1ccc(OC)c(NC(=O)Nc2ccc(O)c3ccccc23)c1	i	i	.	?	?
Nc1n[nH]c(N)c1N=Nc1ccc(F)cc1	i	?	?	?	7%
Cc1cc(C)nc(NC(=NCCc2c[nH]c3ccccc23)NC(=O)c2ccco2)n1	?	?	12µM*	-10%	?
CC(=O)c1sc(NCCOc2ccc(C)cc2)nc1C	i	i	22%	-3%	6%
Cc1ccc(C(=O)O)cc1N1C(=O)c2cccc3c([N+](=O)[O-])ccc(c23)C1=O	?	i	?	?	18µM*
Cc1cccc(NC(=O)c2nc[nH]c2C(=O)N[C@@H](CC(C)C)C(=O)OC(C)(C)C)c1	12µM*	?	?	28%[9.22 µM]	?
Cc1cc(C)c2c(N)c(C(=O)c3ccc(Cl)cc3)sc2n1	i	?	?	15%	-33%
Cc1ccc(CNCC(O)(c2ccccc2)c2ccc(F)cc2)cc1 (centres undefined)	i	18µM*	9%	4%	21%
SMILES	KB-3-1 cytotox	KB-V1 cytotox	ELG1 repair inh	SW480 rereplic	MCF10A rereplic
CS(=O)(=O)N1CCN(c2nnc(-c3ccccc3)c3ccccc23)CC1	i	i	-22%	-1%	1%
Cc1ccccc1/C=c1\s/c(=C\C(=O)C(C)(C)C)[nH]c1=O	?	?	?	?	16µM*
Cn1c(-c2sc3cc(C(F)(F)F)cnc3c2-c2ccccn2)n[nH]c1=S	i	i	12%	2%	3%
CN(C)c1ccc(/C=C(\C#N)C(=O)c2ccccc2)cc1	i	i	-2%	-6%	2%
COC(=O)c1[nH]c2c(c1C)C(=O)CC(c1ccc(OC)cc1)C2 (centres undefined)	i	i	-22%	-12%	-1%
Cn1ncc2c(O/N=C(\N)c3ccc(C(C)(C)C)cc3)ncnc21	?	13µM*	?	9.2µM*	18µM*
CCOc1ccc(-c2c[n+]3c(n2-c2ccccc2)CCCCC3)cc1	5.8µM*	?	?	-8%	19%
O=C(NC1CC1)c1sc2cc(Cl)ccc2c1Cl	i	?	?	-2%	6%
N#CCc1cc2ccc3cccc4ccc(c1)c2c34	?	7.3µM*	16%	-4%	13%
O=c1c2ccccc2nc(-c2ccccc2)n1Cc1ccccc1	i	i	?	-3%	?
O=C1NC(c2cccc(OCc3ccccc3)c2)Nc2ccccc21 (centres undefined)	0.58µM*	0.65µM*	.	1.8µM*	2.3µM*
C=CCc1c(C)nc(-c2ccccc2)nc1N/N=C/c1ccccc1	i	i	?	-66%	?
O=C(Nc1cccc(Cl)c1)C1CCCN(S(=O)(=O)c2ccc(F)cc2)C1 (centres undefined)	?	6.5µM*	?	10%	28%
CCOC(=O)c1nnc(-c2ccc(C)cc2)nc1Oc1ccc(Cl)cc1Cl	i	i	26%	-7%	?
O=C(Nc1ccc(-c2nc3ccccc3[nH]2)cc1)c1ccco1	i	i	?	0%	7%
CC(Sc1nnc2ccccn12)C(=O)Nc1ccc(Cl)cn1 (centres undefined)	i	i	?	-2%	-10%
COc1cccc(NC(=O)NNC(=O)CN2C(=O)COc3ccccc32)c1	i	i	6%	-1%	-32%
O=C1CN(c2ccccc2)C(=S)N1C(=O)c1ccccc1	i	i	?	3%	-31%
Cc1ccc(Cn2nnc3c(=O)n(CC(=O)N4CCN(c5ccccc5)CC4)cnc32)cc1	i	5.2µM*	15µM*	-9%	?
Cc1ccc2nsnc2c1NC(=O)c1ccc([N+](=O)[O-])o1	4.1µM*	?	?	2%	21µM*
Cc1ccc(-c2nc3ccccc3s2)cc1NC(=S)NC(=O)/C=C/c1ccco1	?	?	0%	?	26%
